# Experimental data as given in PubChem BioAssay (NCI).
# Compounds without any hit were thinned out: in the full panel of roughly 79,000, 15% have a hit. A number with no mark means an inactive call. Active and inactive are the calls of the source. Rule as the data show it: active = growth inhibition above about 70%; inactive = the rest.
# Columns and labels:
# [1] = NCI Yeast Anticancer Drug Screen. Data for the rad50 strain (AID 155);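 also: 0% = growth of vehicle-only cultures of the same strain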; settings: S. cerevisiae rad50 strain growth inhibition, active compounds read high
# Summary of the method: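 Readout: growth inhibition relative to vehicle-treated cultures. Compound exposure was carried out in a genetically defined yeast strain deficient in DNA damage repair.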
# [2] = NCI Yeast Anticancer Drug Screen. Data for the mec2-1 strain (AID 157); settings: S. cerevisiae mec2-1 strain, active compounds read high
# Summary of the method: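 Yeast mec2-1 mutant treated with compound. Readout: growth inhibition vs vehicle controls.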
# [3] = NCI Yeast Anticancer Drug Screen. Data for the sgs1 mgt1 strain (AID 161);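 also: 0% = growth of cultures given vehicle only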; settings: S. cerevisiae sgs1 mgt1 strain, active compounds read high
# Summary of the method: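 Test agents were incubated with a DNA-repair-mutant yeast strain. Growth was then read and compared against vehicle-treated controls.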
# [4] = NCI Yeast Anticancer Drug Screen. Data for the cln2 rad14 strain (AID 165);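 also: 0% = growth equal to vehicle treated cultures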; settings: S. cerevisiae cln2 rad14 strain, active compounds read high
# Summary of the method: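 cln2 rad14 yeast strain; compound exposure; growth inhibition read vs vehicle controls.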
# [5] = NCI Yeast Anticancer Drug Screen. Data for the bub3 strain (AID 167); settings: S. cerevisiae bub3 mutant strain, active compounds read high
# Summary of the method: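 Readout: yeast growth inhibition, expressed relative to vehicle-only wells. The test organism is a mutant strain from a panel with lesions in DNA repair or checkpoint genes.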
# [6] = NCI Yeast Anticancer Drug Screen. Data for the mlh1 rad18 strain (AID 175); settings: S. cerevisiae mlh1 rad18 strain growth inhibition, active compounds read high
# Summary of the method: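 Yeast w/ defined DNA-repair lesions; compound exposure; growth vs vehicle controls → % inhibition.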
# [7] = at 5.0 µM (retest, dose inferred, filed as 0.5)
# [8] = at 50.0 µM (retest, dose inferred, filed as 5.0)
SMILES,"growth inhibition [1, 7]","growth inhibition [1, 8]",growth inhibition ([1]; at 50.0 µM),"growth inhibition [2, 7]","growth inhibition [2, 8]",growth inhibition ([2]; at 50.0 µM),"growth inhibition [3, 7]","growth inhibition [3, 8]",growth inhibition ([3]; at 50.0 µM),"growth inhibition [4, 7]","growth inhibition [4, 8]",growth inhibition ([4]; at 50.0 µM),"growth inhibition [5, 7]","growth inhibition [5, 8]",growth inhibition ([5]; at 50.0 µM),"growth inhibition [6, 7]","growth inhibition [6, 8]",growth inhibition ([6]; at 50.0 µM)
CCCCC1C(=O)N2c3ccccc3-c3ccccc3N2C1=O,-5%,30%,65.5%,4%,33%,6.8%,-3%,23%,43.2%,-4%,8%,14.8%,6%,10%,17.4%,0%,34%,35%
CC(=O)OC/C=C/CCCOC(C)=O,-15%,4%,77.8% (active),-12%,-17%,64.3%,-7%,5%,84% (active),38%,31%,77.9% (active),17%,19%,80.3% (active),5%,-5%,62.6%
Oc1ccc2oc3ccccc3c2c1,9%,94% (active),94.5% (active),0%,87% (active),76% (active),0%,82% (active),84.3% (active),-3%,46%,75.5% (active),0%,92% (active),88.4% (active),3%,94% (active),94.5% (active)
CCOC(=O)C(Cl)C(Cl)C(=O)OCC (stereo not given),12%,98% (active),98.8% (active),6%,98% (active),99% (active),2%,99% (active),99.5% (active),6%,98% (active),98.4% (active),22%,98% (active),99% (active),12%,99% (active),99% (active)
CCOC(=O)/C(=C/c1ccccc1Br)P(=O)(OCC)OCC,7%,39%,71.2% (active),-6%,60%,35.8%,-12%,38%,41.9%,18%,53%,33.5%,-2%,85% (active),61.3%,-18%,74% (active),30%
COC(=O)c1nc(=S)[nH]c(C(=O)OC)c1C(=O)c1ccc(O)c(OC)c1,-6%,95% (active),98.5% (active),-7%,97% (active),78.3% (active),-16%,96% (active),98.4% (active),-4%,90% (active),47%,1%,96% (active),84.3% (active),7%,97% (active),96.3% (active)
c1ccc(OCCCOc2ccccc2)cc1,4%,2%,-4.15%,-1%,-4%,10.8%,4%,3%,13%,3%,-9%,-5.75%,7%,25%,10.3%,2%,-1%,61.9%
CCOC(=O)Sc1nc2ccccc2[nH]1,4%,6%,53.2%,2%,3%,25.2%,4%,0%,62.1%,3%,1%,13.7%,2%,2%,7.45%,0%,7%,29.4%
O=C(C1=NNC(c2ccccc2)C1C(=O)c1ccccc1)c1ccccc1 (stereo not given),-1%,82% (active),74.8% (active),-7%,65%,30.6%,2%,84% (active),79% (active),2%,67%,67%,-10%,86% (active),75% (active),4%,86% (active),81.2% (active)
COC(=O)c1nnn(-c2cccc(C(F)(F)F)c2)c1C(=O)c1ccc(Cl)c(Cl)c1,-3%,98% (active),97.7% (active),8%,98% (active),80% (active),-5%,99% (active),97.7% (active),9%,95% (active),59.2%,16%,98% (active),89.4% (active),4%,98% (active),97% (active)
